Measured values as given in PubChem BioAssay AID1053119 (Broad Institute, 2014).
Measured potencies and affinities stand elsewhere. Results filed as inconclusive are left out. Activity calls are given as the source filed them.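 The calls were made as follows: active = signal loss from cell killing with fitted potency at or below twice the top valid dose; inconclusive = flat drop of 30 to 70%, or unreliable curve fit; inactive = opposite direction, flat within 30%, or weaker potency.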

Test: viability loss in A549 lung cancer cells – cell-based, cherry-picks, 26 µM top dose, cytotoxicity control, dose response (AID 1053119);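 also: 0% = neutral control wells and -100% = 10 µM mitoxantrone wells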
Conditions: CellTiter-Glo ATP luminescence, 72 h; series mostly up to 26 µM; activity change, negative = cytotoxicity: at the top concentration

Row | Structure (SMILES) | activity change, negative = cytotoxicity
1 | C[C@H]1CN([C@@H](C)CO)C(=O)c2cc(-c3ccccc3)cnc2O[C@H]1CN(C)C(=O)c1cccc(F)c1 | -9.13% (inactive)
2 | CC(C)(C)[S@@](=O)N1Cc2cc(C(=O)NCc3ccccc3F)nc(-c3cccc(-c4cncnc4)c3)c2[C@H]1CCO | -12.2% (inactive)
3 | Cc1cccc(NC(=O)c2ccc(S(=O)(=O)N3CCCCC3)cc2)n1 | -1.35% (inactive)
4 | COCC(=O)Nc1ccc2c(c1)C(=O)N(C)[C@@H]1CC[C@@H](CC(=O)NCc3ccccc3Cl)O[C@H]1CO2 | 1.05% [at 23.5 µM] (inactive)
5 | COC(=O)C[C@H]1CC[C@@H]2[C@H](COc3ccc(NC(=O)Cc4cccs4)cc3C(=O)N2C)O1 | 2.92% [at 23.5 µM] (inactive)
6 | COc1ccc(-c2csc(CCn3nc(C)cc3C)n2)cc1OC | -10.7% (inactive)
7 | Cc1cc(C)n2ncc(C(=O)NCc3ccc(Cl)cc3)c2n1 | -3.99% (inactive)
8 | O=C(c1cccnc1)N1C[C@H]2[C@@H](c3ccccc31)[C@H](CO)N2CC1CCCC1 | -2.73% [at 23.5 µM] (inactive)
9 | O=c1c2cc(N3CCOCC3)ccc2[nH]c(=S)n1Cc1ccc(Cl)cc1 | 0.921% (inactive)
10 | C[C@@H]1CN([C@@H](C)CO)C(=O)c2cc(-c3ccccc3)cnc2O[C@@H]1CN(C)C(=O)c1cccc(F)c1 | -10.3% (inactive)
11 | C[C@@H]1CN([C@H](C)CO)C(=O)c2cccc(NC(=O)Nc3ccc(C(F)(F)F)cc3)c2O[C@H]1CN(C)C(=O)Nc1cccc2ccccc12 | -7.92% (inactive)
12 | C[C@@H]1CN([C@H](C)CO)C(=O)c2cc(NC(=O)C3CCCCC3)ccc2O[C@@H]1CN(C)Cc1ccc(-c2ccccc2)cc1 | -12.1% (inactive)
13 | C[C@@H]1CN([C@H](C)CO)C(=O)c2cc(NC(=O)C3CCCCC3)ccc2O[C@H]1CN(C)Cc1ccc(-c2ccccc2)cc1 | -1.4% (inactive)
14 | CN(C)c1ccc(-c2ccnc3c2CC(C)(C(=O)NCC2CC2)O3)cc1 (configuration not stated) | -1% (inactive)
15 | CCN(Cc1ccncc1)C(=O)c1ccc2c(c1)S(=O)(=O)c1ccccc1C2=O | -3.23% (inactive)
16 | COC(=O)C[C@H]1CC[C@H]2[C@H](COc3ccc(NC(=O)Cc4cccs4)cc3C(=O)N2C)O1 | -7.75% (inactive)
17 | CO[C@H]1CN(C)C(=O)c2ccc(NC(=O)Nc3cc(Cl)cc(Cl)c3)cc2OC[C@H](C)NC[C@@H]1C | -0.958% [at 8 µM] (inactive)
18 | COc1ncccc1C(=O)NC1CCCc2c1cnn2-c1ccc(C)c(C)c1 (configuration not stated) | -11.4% (inactive)
19 | COc1ccccc1CNc1nc(NCc2cnc(C)cn2)c2sccc2n1 | 0.101% (inactive)

Row | Structure (SMILES) | activity change, negative = cytotoxicity
20 | COc1ccccc1N(CC(=O)N(CC(C)C)CC(C)C)S(=O)(=O)c1cccs1 | -13% (inactive)
21 | Nc1c(C(=O)NCc2ccco2)nnn1Cc1ccccc1 | -6.95% (inactive)
22 | CC(C)Cc1nnc(NC(=O)CSc2nc(N)cc(=O)[nH]2)s1 | -9.89% (inactive)
23 | CN1c2ccc(-c3ccccc3)cc2[C@H]2[C@H](CCN2C(=O)CN2CCOCC2)[C@@H]1CO | 23.2% (inactive)
24 | C[C@H](CO)N1C[C@H](C)[C@@H](CN(C)C(=O)c2cccc(F)c2)Oc2ncc(-c3ccccc3)cc2C1=O | -7.25% (inactive)
25 | O=C(Nc1ccccc1F)N1C[C@H]2[C@@H](c3ccccc31)[C@@H](CO)N2C(=O)C1CC1 | -9.56% (inactive)
26 | C[C@H](CO)N1C[C@H](C)[C@@H](CN(C)Cc2ccc(-c3ccccc3)cc2)Oc2ccc(NC(=O)C3CCCCC3)cc2C1=O | -11.6% (inactive)
27 | COC(=O)c1c(NC(=O)CN2CCN(c3ccccc3Cl)CC2)sc(C)c1C | -11.6% (inactive)
28 | COCC(=O)Nc1ccc2c(c1)C(=O)N(C)[C@@H]1CC[C@@H](CC(=O)NCc3ccccc3Cl)O[C@@H]1CO2 | -6.21% [at 23.5 µM] (inactive)
29 | COc1ccccc1CC(=O)OC(C)C(=O)Nc1ccc(S(=O)(=O)N2CCCCC2)cc1 (configuration not stated) | 24.9% (inactive)
30 | N#Cc1ccc(-c2ccc3c(c2)[C@@H]2[C@@H](CCN2S(=O)(=O)c2cccc(F)c2)[C@@H](CO)N3)cc1 | -2.88% [at 23.5 µM] (inactive)
31 | C[C@H](O)C#Cc1ccc2c(c1)O[C@H](CN(C)C)[C@@H](C)CN([C@@H](C)CO)S2(=O)=O | 4.25% (inactive)
32 | O=C(OCC(O)C(O)COC(=O)c1ccccc1)c1ccccc1 (configuration not stated) | -13.2% (inactive)
33 | C[C@H]1CN([C@@H](C)CO)C(=O)c2cc(-c3ccccc3)cnc2O[C@H]1CN(C)Cc1ccccc1 | -3.41% (inactive)
34 | CCc1ccc(NC(=O)CSc2nnc(-c3ccco3)o2)cc1 | -8.55% (inactive)
35 | N#C[C@@H]1[C@H](c2ccccc2C2=CCCCC2)[C@@H](CO)N1S(=O)(=O)c1ccccc1 | -11.7% (inactive)
36 | COc1cccc(-c2ccc3c(c2)[C@@H]2[C@@H](CCN2S(=O)(=O)c2cccc(OC)c2)[C@@H](CO)N3)c1 | -1.38% (inactive)
37 | Cc1ccc(C(O)c2ncc(-c3cccc4ccccc34)[nH]2)cc1F (configuration not stated) | -1% (inactive)
